Data on 36 molecules can be found in PubChem BioAssay (Tox21).

Results filed as inconclusive are left out. Values without a mark were called inactive. Calls of active or inactive are those of the source. Unless noted, calls follow the shape of the dose curve; as a rule, active = well fitted curve in the direction sought with a large enough effect in the repeat runs; inconclusive = weak or mixed curves; inactive = no such curve, though single readings can be large; an effect the other way counts as inactive or inconclusive.

Assay [1] can be described thus: qHTS assay to identify small molecule agonists of the peroxisome proliferator-activated receptor delta (PPARd) signaling pathway - cell viability counter screen (AID 743211). Also: nearly all actives have a fitted effect of over 55% in size. In outline:
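PPARd-bla HEK293H cells (3000/well) were pre-incubated 5 h at 37 C, then exposed to compound for 17 h at 37 C. After 2 h with LiveBLAzer substrate, CellTiter-Glo was added to the same wells; luminescence read after 30 min at room temperature.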

Assay [2] concerns the target Peroxisome proliferator-activated receptor delta (Homo sapiens) (UniProt Q03181). The assay is described as follows: qHTS assay to identify small molecule agonists of the peroxisome proliferator-activated receptor delta (PPARd) signaling pathway (AID 743212; calls by dose curve). In a few lines: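 GeneBLAzer UAS-bla HEK293H cells carrying a PPARδ construct were exposed to compounds at 37 °C. Beta-lactamase activity was read by FRET fluorescence after 2 h at room temperature with LiveBLAzer B/G substrate.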

For assay [3] the target is unchanged. Briefly: qHTS assay to identify small molecule antagonists of the peroxisome proliferator-activated receptor delta (PPARd) signaling pathway (AID 743215; active = well fitted inhibition curve with a large enough effect in the signal ratio in the repeat runs, not every such curve was filed as active; the % refers to the signal ratio;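 also: cells stimulated with agonist L165041 at 300 nM final during compound exposure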; also: potency is read from the fitted curve at half-maximal effect). In a few lines: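 HEK293H UAS-bla, PPARd; agonist L165041 300 nM final with cpd in DMSO; 37 C 17 h; FRET substrate, RT 2 h; fluorescence intensity.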
For assay [4], the target named is Bile acid receptor (Homo sapiens) (UniProt Q96RI1). The assay is described as follows: qHTS assay to identify small molecule antagonists of the farnesoid-X-receptor (FXR) signaling pathway (AID 743217; active = well fitted inhibition curve with a large enough effect in the signal ratio in the repeat runs, not every such curve was filed as active; the % refers to the signal ratio). In outline: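 GeneBLAzer FXR-UAS-bla HEK 293T, CDCA-stimulated (50 uM final). Compound treatment 16 h, 37 °C. Detection: beta-lactamase cleavage of B/G FRET substrate, fluorescence.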

Assay [5] in a line: qHTS assay to identify small molecule agonists of the farnesoid-X-receptor (FXR) signaling pathway - cell viability counter screen (AID 743218). Also: nearly all actives have a fitted effect of over 45% in size. In a few lines:
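Parallel cytotoxicity test: compound-treated (16 h, 37 C) HEK 293T FXR-bla reporter cells were lysed with CellTiter-Glo and luminescence recorded.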

Assay [6] has as its target Bile acid receptor (Homo sapiens) (UniProt Q96RI1). Briefly: qHTS assay to identify small molecule agonists of the farnesoid-X-receptor (FXR) signaling pathway (AID 743220; active = well fitted activation curve with a large enough effect in the signal ratio in the repeat runs, not every such curve was filed as active; the % refers to the signal ratio). In a few lines:
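Beta-lactamase reporter under UAS control in GeneBLAzer FXR HEK 293T cells (5000/well) measured with LiveBLAzer FRET substrate after 2 h at room temperature. Compound exposure lasted 16 h at 37C.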

The nature of assay [7]: qHTS assay to identify small molecule antagonists of the farnesoid-X-receptor (FXR) signaling pathway - cell viability counter screen (AID 743221; active = well fitted cell-killing curve with a large enough effect in the repeat runs, not every such curve was filed as active; also: nearly all actives have a fitted effect of over 50% in size). In outline:
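GeneBLAzer FXR-UAS-bla HEK 293T cells, compound plus chenodeoxycholic acid (50 uM final), 16 h at 37 C. CellTiter-Glo added to the same wells after the beta-lactamase read; luminescence read after 30 min at room temperature as viability.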

Assay [8] addresses Vitamin D3 receptor (Homo sapiens) (UniProt P11473). The assay is described as follows: qHTS assay to identify small molecule agonists of the vitamin D receptor (VDR) signaling pathway (AID 743222; calls by dose curve). In outline:
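In VDR-bla cells, compound-induced beta-lactamase expression is quantified by FRET substrate fluorescence. Treatment lasts 16 h at 37C; substrate develops 2 h at room temperature.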

For assay [9] the target is unchanged. The assay is described as follows: qHTS assay to identify small molecule antagonists of the vitamin D receptor (VDR) signaling pathway (AID 743223; active = well fitted inhibition curve with a large enough effect in the signal ratio in the repeat runs, not every such curve was filed as active; the % refers to the signal ratio). In outline:
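VDR-bla cells were treated with compound plus 3 nM final 1alpha,25-dihydroxyvitamin D3 for 16 h at 37C. Beta-lactamase reporter read by B/G FRET substrate fluorescence after 2 h at room temperature. qHTS format.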

Assay [10] in a line: qHTS assay to identify small molecule antagonists of the peroxisome proliferator-activated receptor delta (PPARd) signaling pathway - cell viability counter screen (AID 743213). Also: nearly all actives have a fitted effect of over 50% in size. In outline: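 Same-well viability: cells pre-incubated 5 h, dosed with compound plus 300 nM L165041, kept 17 h at 37 C, FRET substrate 2 h RT, then CellTiter-Glo 30 min RT and luminescence.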
% is scaled to controls: 0 for no effect and ±100 for the full control effect.

Sequence of Bile acid receptor (Homo sapiens) (Q96RI1 whole entry, looked up): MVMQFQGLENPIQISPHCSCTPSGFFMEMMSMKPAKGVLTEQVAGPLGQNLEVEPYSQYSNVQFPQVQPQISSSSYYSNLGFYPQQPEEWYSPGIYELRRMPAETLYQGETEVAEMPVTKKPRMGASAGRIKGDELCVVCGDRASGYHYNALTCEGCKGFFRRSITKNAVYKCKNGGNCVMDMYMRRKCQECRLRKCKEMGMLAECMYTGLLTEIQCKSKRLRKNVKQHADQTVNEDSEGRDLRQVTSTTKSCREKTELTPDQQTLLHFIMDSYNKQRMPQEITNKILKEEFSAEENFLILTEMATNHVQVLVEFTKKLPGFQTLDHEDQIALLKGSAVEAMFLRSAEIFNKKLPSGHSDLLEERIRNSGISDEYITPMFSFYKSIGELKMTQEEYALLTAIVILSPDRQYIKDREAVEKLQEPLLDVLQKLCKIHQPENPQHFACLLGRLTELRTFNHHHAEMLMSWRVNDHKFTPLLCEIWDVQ
Sequence of Peroxisome proliferator-activated receptor delta (Homo sapiens) (Q03181 whole entry, looked up): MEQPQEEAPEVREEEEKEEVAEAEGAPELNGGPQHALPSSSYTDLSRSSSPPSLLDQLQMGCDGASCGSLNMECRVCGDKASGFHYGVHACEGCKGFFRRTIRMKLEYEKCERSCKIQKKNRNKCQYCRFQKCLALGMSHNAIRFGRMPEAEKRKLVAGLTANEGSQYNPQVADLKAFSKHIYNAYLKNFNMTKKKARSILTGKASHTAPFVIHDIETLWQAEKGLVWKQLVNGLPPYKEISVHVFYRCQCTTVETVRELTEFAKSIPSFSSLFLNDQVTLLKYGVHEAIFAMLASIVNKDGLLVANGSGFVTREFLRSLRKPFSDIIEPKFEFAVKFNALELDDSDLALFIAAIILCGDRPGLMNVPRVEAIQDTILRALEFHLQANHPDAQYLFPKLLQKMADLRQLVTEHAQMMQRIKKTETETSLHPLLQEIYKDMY
Sequence of Vitamin D3 receptor (Homo sapiens) (P11473 whole entry, looked up): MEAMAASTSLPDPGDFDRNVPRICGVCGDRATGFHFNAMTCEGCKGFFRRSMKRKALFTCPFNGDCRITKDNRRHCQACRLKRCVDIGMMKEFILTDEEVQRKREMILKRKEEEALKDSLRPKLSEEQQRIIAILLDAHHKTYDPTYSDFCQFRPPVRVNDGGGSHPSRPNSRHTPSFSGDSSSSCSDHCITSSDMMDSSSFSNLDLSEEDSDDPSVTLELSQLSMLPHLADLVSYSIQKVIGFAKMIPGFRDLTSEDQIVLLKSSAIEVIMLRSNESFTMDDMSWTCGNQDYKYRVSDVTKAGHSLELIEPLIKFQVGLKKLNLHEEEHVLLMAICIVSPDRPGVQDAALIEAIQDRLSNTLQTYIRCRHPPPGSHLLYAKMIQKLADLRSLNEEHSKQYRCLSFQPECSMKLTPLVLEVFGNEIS

Turning to `COC(=O)c1cc(C(=O)OC)cc(S(=O)(=O)O)c1`, the Potency entry in [1], in [3], in assay [5] and in [7] was “inactive” throughout. In addition, the result in [2], in [4], in [6], in [8] and in assay [9] was inactive.

Turning to `CC(C)(c1ccc(O)cc1)c1ccc(O)cc1`, the Potency result in assay [1] and in [5] was “inactive” each time. Moreover, the molecule was classed as inactive in [2]. Also, the Potency in assay [3] was 24.3 µM (active).

`COc1ccccc1OCC(O)CN1CCN(CC(=O)Nc2c(C)cccc2C)CC1` (stereo not given): the Potency result in [1], in assay [10], in assay [5] and in [7] was “inactive” in each case. Besides, the molecule was classed as inactive in [2] and in assay [8].

`O=C(O)CNC(=O)c1ccc([N+](=O)[O-])cc1`: the Potency result in assay [1], in [3], in assay [5] and in assay [7] was “inactive” throughout. For the same molecule, the result in assay [2], in assay [4], in assay [6] and in assay [8] was inactive.

Turning to `O=C(O)COc1nn(Cc2ccccc2)c2ccccc12`, the Potency entry in assay [1], in assay [3], in assay [5] and in [7] was “inactive” each time. Moreover, the molecule was classed as inactive in assay [2].

Take `CC(=O)Nc1c(I)cc(I)c(C(=O)O)c1I`: the Potency entry in [1], in assay [3], in assay [5] and in assay [7] was “inactive” in each case. For the same molecule, the outcome in assay [2], in assay [8] and in assay [9] was inactive.

On to `CC(=O)OCC(=O)[C@@]1(O)CC[C@H]2[C@@H]3CCC4=CC(=O)CC[C@]4(C)[C@H]3C(=O)C[C@@]21C`, for which the Potency result in [1], in assay [10] and in assay [5] was “inactive” each time. Moreover, the call in assay [2] was inactive.

Regarding `O=C1CC2CC1C1CCCC21` (stereo not given), the Potency entry in assay [1], in [3], in assay [5] and in [7] was “inactive” throughout. Moreover, the result in [2], in assay [4] and in assay [6] was inactive.

With `CC/C=C\CC/C=C/CO`, the Potency result in assay [1], in assay [10], in [5] and in assay [7] was “inactive” each time. Besides, the molecule was called inactive in assay [2].

With `Nc1nc2c(ncn2COC(CO)CO)c(=O)[nH]1`, the Potency result in assay [1], in [3], in assay [5] and in assay [7] was “inactive” each time. Moreover, the outcome in assay [2], in [8] and in [9] was inactive.

Turning to `NC(=O)COCCN1CCN(C(c2ccccc2)c2ccc(Cl)cc2)CC1` (stereo not given), the Potency result in assay [1], in assay [3], in assay [5] and in [7] was “inactive” in each case. In addition, the molecule was classed as inactive in assay [2] and in [9].

In the case of `CCCC(=O)O[C@]1(C(=O)CO)CC[C@H]2[C@@H]3CCC4=CC(=O)CC[C@]4(C)[C@H]3[C@@H](O)C[C@@]21C`, the Potency result in assay [1], in assay [3], in assay [5] and in assay [7] was “inactive” throughout. Also, the call in [2] and in [8] was inactive.

In the case of `O=S(O)CO`, the Potency entry in assay [1], in [3] and in assay [5] was “inactive” in each case. The result in assay [2], in [4] and in assay [6] was inactive.

Take `CC1=CC(C)C(C=O)CC1` (stereo not given): the Potency result in [1], in assay [10], in assay [5] and in assay [7] was “inactive” throughout. Further, the result in [2] and in assay [8] was inactive.

As to `COCCc1ccc(OCC(O)CNC(C)C)cc1` (stereo not given), the Potency result in [1], in assay [3], in [5] and in assay [7] was “inactive” each time. Further, the result in [2], in assay [4], in [6], in assay [8] and in [9] was inactive.

For `FC(F)OC(Cl)C(F)(F)F` (stereo not given), the Potency result in assay [1], in [3], in assay [5] and in [7] was “inactive” each time. Moreover, the outcome in assay [2], in [4] and in assay [6] was inactive.

`CC(C)NC(=O)NC(C)C`: the Potency entry in assay [1], in assay [3] and in [7] was “inactive” each time. For the same molecule, the molecule was called inactive in assay [2], in assay [4], in assay [6], in assay [8] and in assay [9].

`CCn1ccnc1CC1COc2ccccc2O1` (stereo not given): the Potency result in [1], in [3] and in assay [5] was “inactive” each time. The call in [2], in [4] and in assay [6] was inactive.

Turning to `C[N+](C)(C)CC(O)CC(=O)[O-]` (stereo not given), the Potency result in assay [1], in assay [3], in assay [5] and in assay [7] was “inactive” each time. The molecule was called inactive in assay [2] and in [9].

On to `C[C@H](NC(CCc1ccccc1)C(=O)O)C(=O)N1CCC[C@H]1C(=O)O` (stereo not given in full), for which the Potency entry in assay [1], in assay [3], in [5] and in [7] was “inactive” each time. Further, the result in [2] and in assay [9] was inactive.

As for `N#Cc1ccc(C2CCCc3cncn32)cc1` (stereo not given), the Potency result in [1], in [5] and in assay [7] was “inactive” throughout. Moreover, the molecule was called inactive in [2], in assay [8] and in assay [9].

As to `CCN1CCC[C@H]1CNC(=O)c1c(O)c(Cl)cc(Cl)c1OC`, the Potency result in [1], in assay [5] and in assay [7] was “inactive” each time. The result in [2] was inactive.

`C[C@](N)(Cc1ccc(O)cc1)C(=O)O`: the activity change, negative = cytotoxicity in assay [1] is 3.74% [at 5.95 µM]. Besides, the viability change, negative = cytotoxic in assay [10] is 17.6% [at 6.26 µM]; in assay [5] it was 17.1% [at 5.95 µM]. In addition, in [4], the activity change, negative = inhibition was 3.49% [at 5.95 µM]. The activation in assay [6] is 1.44% [at 5.95 µM].

For the molecule `NC(=O)c1ccc(N)cc1`, the Potency entry in [1], in assay [10], in assay [5] and in assay [7] was “inactive” each time. The result in assay [4], in [6], in assay [8] and in assay [9] was inactive.

Consider `CCCCCCCCCCCC`, for which the Potency result in assay [1], in assay [10], in assay [5] and in assay [7] was “inactive” in each case.

On to `CN1CCN(c2cc3c(cc2F)c(=O)c(C(=O)O)cn3-c2ccc(F)cc2)CC1`, for which the Potency entry in assay [1], in assay [10], in [5] and in assay [7] was “inactive” throughout. For the same molecule, the call in assay [4], in assay [6] and in [8] was inactive.

For `O=C[C@H](O)[C@@H](O)[C@H](O)[C@H](O)CO`, the Potency result in assay [1], in [10] and in assay [5] was “inactive” throughout.

As to `CCCCC/C=C\CCC=O`, the Potency result in assay [1], in assay [10], in assay [5] and in [7] was “inactive” each time. In addition, the result in assay [8] and in assay [9] was inactive.

Consider `CC(=O)c1ccccc1O`, for which the Potency entry in assay [1], in assay [10], in assay [5] and in assay [7] was “inactive” throughout. Besides, the result in [4], in assay [6], in assay [8] and in [9] was inactive.

Turning to `COC(=O)CC(C)=O`, the Potency entry in assay [1], in assay [3] and in assay [7] was “inactive” in each case. For the same molecule, the result in [2] was inactive.

`CCN(CC)CCOCCOC(=O)C1(c2ccccc2)CCCC1`: the Potency entry in assay [1], in assay [10], in [5] and in assay [7] was “inactive” throughout. Further, the call in [4] and in assay [6] was inactive.

For the molecule `CCC=O`, the Potency result in assay [1], in assay [5] and in assay [7] was “inactive” each time. The call in assay [2] and in assay [9] was inactive.

For the molecule `CC1(C)CO[C@@H](CC(=O)O)CN1`, the Potency result in assay [1], in assay [3] and in assay [7] was “inactive” in each case. The molecule was called inactive in assay [2] and in assay [9].

Regarding `C=C1CC[C@H]2C[C@@H]1C2(C)C`, the Potency result in assay [1], in assay [5] and in assay [7] was “inactive” each time. For the same molecule, the call in assay [2], in [8] and in assay [9] was inactive.

As to `CC(C)OC(=O)c1ccccc1`, the Potency entry in assay [1], in assay [5] and in [7] was “inactive” throughout. The call in assay [2] was inactive.

For `C1CN(CCOCCN2CCOCC2)CCO1`, the Potency result in [1], in assay [5] and in assay [7] was “inactive” throughout. In addition, the result in assay [2], in [8] and in assay [9] was inactive.
